Values joined by “and” are separate entries in the source; they are usually repeats but may differ in a detail not shown here. Equal values may be shown once. About 2,000 (36%) of roughly 5,500 compounds were called active. Roughly 18% stayed inconclusive and do not appear here. No stated cut-off is given here; in the data, active means normalized growth mostly below about 0.91 (no sharp cut-off); inconclusive means no clear call, values can overlap the other calls; inactive means mostly above about 0.92. The list shows a part of the results.
Test: chemical genetic growth profiling, strain panel (AID 1159580);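 further: tested at 20 µM; growth read once vehicle control cultures reached saturation at 30 °C; 1 = growth at the plate median or of vehicle wells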
Settings: S. cerevisiae deletion strains, growth OD

Measured: normalized growth

Cc1cc(C)cc(OCC2CNC(=O)O2)c1 (stereo unspecified)
inactive: locus YAL013W, strain DEP1, stronger effect = lower value 1.01 | locus YAL021C, strain ccr4, stronger effect = lower value 0.995 | locus YAL026C, strain drs2, stronger effect = lower value 0.977 | locus YAL030W, strain snc1, stronger effect = lower value 0.984 | locus YBL061C, strain skt5, stronger effect = lower value 0.97 | locus YBR009C, strain hhf1, stronger effect = lower value 0.985 | locus YBR021W, strain FUR4, stronger effect = lower value 1.02 | locus YBR023C, strain chs3, stronger effect = lower value 0.972 | locus YBR171W, strain sec66, stronger effect = lower value 0.963 | locus YBR229C, strain ROT2, stronger effect = lower value 1 | locus YBR231C, strain swc5, stronger effect = lower value 0.992 | locus YBR279W, strain paf1, stronger effect = lower value 0.969 | locus YCL011C, strain gbp2, stronger effect = lower value 0.977 | locus YCL016C, strain dcc1, stronger effect = lower value 0.979 | locus YCL029C, strain bik1, stronger effect = lower value 1.01 | locus YCL061C, strain MRC1, stronger effect = lower value 0.973 | locus YCL069W, strain vba3, stronger effect = lower value 0.975 | locus YCR088W, strain abp1, stronger effect = lower value 0.977 | locus YDL005C, strain med2, stronger effect = lower value 0.97 | locus YDL035C, strain GPR1, stronger effect = lower value 1.02 | locus YDL040C, strain nat1, stronger effect = lower value 0.972 | locus YDL074C, strain BRE1, stronger effect = lower value 1.03 | locus YDL101C, strain DUN1, stronger effect = lower value 1.02 | locus YDL134C, strain PPH21, stronger effect = lower value 1.02 | locus YDL185W, strain tfp1, stronger effect = lower value 1.02 | locus YDL192W, strain arf1, stronger effect = lower value 1.01 | locus YDR001C, strain nth1, stronger effect = lower value 0.979 | locus YDR069C, strain doa4, stronger effect = lower value 0.986 | locus YDR101C, strain arx1, stronger effect = lower value 1.01 | locus YDR137W, strain rgp1, stronger effect = lower value 0.92 | locus YDR150W, strain NUM1, stronger effect = lower value 1.02 | locus YDR159W, strain sac3, stronger effect = lower value 0.986 | locus YDR162C, strain NBP2, stronger effect = lower value 1.03 | locus YDR195W, strain ref2 0.97 | locus YDR297W, strain sur2, stronger effect = lower value 0.976 | locus YDR318W, strain mcm21, stronger effect = lower value 1.02 | locus YDR334W, strain swr1, stronger effect = lower value 0.966 | locus YDR335W, strain msn5, stronger effect = lower value 0.971 | locus YDR388W, stronger effect = lower value 1.01 | locus YDR392W, strain spt3, stronger effect = lower value 0.983 | locus YDR502C, strain sam2, stronger effect = lower value 1.02 | locus YEL003W, strain gim4, stronger effect = lower value 0.981 | locus YEL037C, strain rad23, stronger effect = lower value 0.979 | locus YEL061C, strain CIN8 (second series), stronger effect = lower value 0.966 | locus YEL061C, strain CIN8, stronger effect = lower value 1 | locus YER015W, strain faa2, stronger effect = lower value 0.982 | locus YER016W, strain bim1, stronger effect = lower value 0.983 | locus YER110C, stronger effect = lower value 1.01 | locus YER111C, strain swi4, stronger effect = lower value 0.971 | locus YER155C, strain BEM2 (second series), stronger effect = lower value 0.972 | locus YER155C, strain BEM2, stronger effect = lower value 1.02 | locus YER167W, strain BCK2, stronger effect = lower value 1.02 | locus YGL078C, strain dbp3, stronger effect = lower value 1.01 | locus YGL086W, strain mad1, stronger effect = lower value 1.01 | locus YGL167C, strain pmr1, stronger effect = lower value 0.971 | locus YGL173C, strain kem1, stronger effect = lower value 0.966 | locus YGL227W, strain vid30, stronger effect = lower value 0.972 | locus YGL240W, strain doc1, stronger effect = lower value 0.976 | locus YGL248W, strain PDE1, stronger effect = lower value 1.01 | locus YGL253W, strain hxk2, stronger effect = lower value 0.97 | locus YGR078C, strain PAC10, stronger effect = lower value 1.01 | locus YGR135W, strain pre9, stronger effect = lower value 0.998 | locus YGR229C, strain SMI1, stronger effect = lower value 1.02 | locus YGR252W, strain gcn5, stronger effect = lower value 1 | locus YHR013C, strain ard1, stronger effect = lower value 0.928 | locus YHR027C, strain rpn1, stronger effect = lower value 0.964 | locus YHR030C, strain SLT2, stronger effect = lower value 1.01 and 1.04 | locus YHR079C, strain IRE1 (second series), stronger effect = lower value 1.02 | locus YHR079C, strain IRE1, stronger effect = lower value 1.05 | locus YHR094C, strain hxt1, stronger effect = lower value 1.02 | locus YHR129C, strain ARP1, stronger effect = lower value 1.02 | locus YHR142W, strain chs7, stronger effect = lower value 0.968 | locus YHR200W, strain rpn10, stronger effect = lower value 1.02 | locus YIL066C, strain RNR3, stronger effect = lower value 1.02 | locus YIL073C, strain SPO22, stronger effect = lower value 1.03 | locus YIL125W, strain kgd1, stronger effect = lower value 1.01 | locus YIR030C, strain dcg1, stronger effect = lower value 1.02 | locus YJL092W, strain hpr5, stronger effect = lower value 0.972 | locus YJL095W, strain BCK1 (second series), stronger effect = lower value 0.971 | locus YJL095W, strain BCK1, stronger effect = lower value 1.01 and 1.02 | locus YJL115W, strain asf1, stronger effect = lower value 0.965 | locus YJL129C, strain trk1, stronger effect = lower value 0.974 | locus YJL134W, strain LCB3, stronger effect = lower value 1.02 | locus YJL154C, strain vps35, stronger effect = lower value 0.973 | locus YJL164C, strain tpk1, stronger effect = lower value 0.98 | locus YJL166W, strain qcr8, stronger effect = lower value 0.981 | locus YJL168C, strain set2, stronger effect = lower value 1.02 | locus YJL187C, strain SWE1 (second series), stronger effect = lower value 1.01 | locus YJL187C, strain SWE1, stronger effect = lower value 0.982 | locus YJR043C, strain POL32, stronger effect = lower value 1.02 | locus YJR066W, strain TOR1, stronger effect = lower value 0.99

Reference: PubChem BioAssay AID1159580 (chemical genetic matrix, 2015)
